Measurements taken from the supplement of paper PMC4840960.

Key:
[1] = system: E18 rat cortical neuron-glia co-culture; test: fiber score / MBP score (myelination specific beyond OL differentiation) (ratio); higher = more myelination-specific MBP alignment; conditions: treatment time: 8 days (DIV5-DIV13)
Outline: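 Fiber score divided by MBP score is the read-out; fiber score is continuous MBP fiber length per Olig2+ nucleus, and MBP score is thresholded MBP area × intensity per Olig2+ nucleus. Primary E18 rat cortical co-cultures were dissociated with papain and seeded at 20,000 cells/well on poly-d-lysine/laminin 96-well plates. Library compounds at 1 or 5 µM were given in myelination medium from DIV5 to DIV13, after which cells were fixed in 4 % paraformaldehyde, immunostained for MBP and Olig2 with DAPI, and imaged in four 10X fields per well in duplicate wells.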

[2] = system: E18 rat cortical neuron-glia co-culture; test: myelination (MBP fiber length per Olig2+ nucleus), % of 1 µM DAPT response (DMSO = 0) (% of DAPT); higher = more myelination, active = 50 or more; conditions: treatment time: 8 days (DIV5-DIV13)
Outline: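 Four 10X fields in each of duplicate wells were analysed after cultures were fixed in 4 % paraformaldehyde and immunostained for MBP and Olig2, with DAPI as the nuclear counterstain. The cultures were papain-dissociated primary E18 rat cortical co-cultures at 20,000 cells/well on poly-d-lysine/laminin 96-well plates, dosed with library compounds at 1 or 5 µM in myelination medium from DIV5 to DIV13. The myelination readout was continuous straight MBP fiber length per Olig2+ nucleus, with 0.1 % DMSO set to 0 and a 1 µM positive control set to 100.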

SMILES	fiber score / MBP score ([1]; 1 µM)	fiber score / MBP score ([1]; 5 µM)	myelination ([2]; 1 µM)	myelination ([2]; 5 µM)
CC(C)(C)NC(=O)[C@@H]1CN(Cc2cccnc2)CCN1C[C@@H](O)C[C@@H](Cc1ccccc1)C(=O)N[C@H]1c2ccccc2C[C@H]1O [Indinavir]	0.908	0.894	-20.5 (inactive)	-24.1 (inactive)
CNNCc1ccc(C(=O)NC(C)C)cc1 [Procarbazine]	0.937	1.09	-6.44 (inactive)	-0.797 (inactive)
Clc1ccc2c(c1)CCc1cccnc1C2=C1CCNCC1 [Desloratadine]	0.902	0.803	-12.9 (inactive)	-23.3 (inactive)
CCOC(=O)[C@H](CCc1ccccc1)N[C@@H](C)C(=O)N1CCC[C@H]1C(=O)O [Enalapril]	0.732	0.734	-22.3 (inactive)	-27.5 (inactive)
C=C1/C(=C\C=C2/CCC[C@]3(C)[C@@H]([C@H](C)CCCC(C)(C)O)CC[C@@H]23)C[C@@H](O)C[C@@H]1O [Calcitriol]	0.737	0.531	-11.1 (inactive)	6.28 (inactive)
CCCNC(C)C(=O)Nc1ccccc1C (stereo unspecified) [Prilocaine]	0.73	1.1	-5.12 (inactive)	9.24 (inactive)
NS(=O)(=O)c1cc2c(cc1Cl)N=CNS2(=O)=O [Chlorothiazide]	1.05	0.841	3.67 (inactive)	6.93 (inactive)
CCc1c(C)[nH]c2c1C(=O)C(CN1CCOCC1)CC2 (stereo unspecified) [Molindone]	0.619	0.498	-21 (inactive)	-25.8 (inactive)
C[C@H]1COc2c(C3(N)CC3)c(F)cc3c(=O)c(C(=O)O)cn1c23 [Pazufloxacin]	0.814	1.19	-22.4 (inactive)	17.6 (inactive)
